Screens from PubChem.
Hits are enriched below; roughly 7.4% of the tested compounds scored in any of these assays.
NPC1 prom act: NPC1 promoter activation; Huh7 NPC1 promoter luciferase reporter, 24 h; Potency, µM (top dose mostly 9.22 µM), usual class: activators; 320,000 tested, 2.4% active; further: nearly all actives have a fitted effect of over 60% in size
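Luciferase expression driven by the NPC1 promoter was measured in stably transfected Huh7 cells after a 24 h compound incubation, using a luciferase reagent and a luminescence read.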
ELG1 genotoxic: induces genotoxicity in HEK293T cells with luciferase-tagged ELG1 | HEK293T ELG1-luciferase reporter, luminescence, 16 h | Potency, µM (titrated, usually from 46 µM), most hits filed as activators | 330,000 tested, 1.3% active | AID 504466; further: nearly all actives have a fitted effect of over 60% in size
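Genotoxicity was scored as increased ELG1-luciferase reporter signal, measured by ONE-Glo luminescence (30 min, room temperature). Compound or vehicle exposure of the HEK293T reporter cells lasted 16 hr at 37°C.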
SMN2 splice enh: SMN2 splice variant enhancement; HEK293 SMN2-luciferase splicing reporter, luminescence, 30-36 h; Potency, µM (doses to about 46.1 µM), usual class: activators; 210,000 tested, 2.8% active; AID 1458; further: nearly all actives have a fitted effect of over 55% in size
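HEK293 cells carry an SMN2 […]–luciferase reporter in which exon 7 inclusion puts luciferase in frame. Cells were plated 10-12 h before compound addition, then incubated 30-36 h at 37C. ONE-Glo luminescence was read; sodium butyrate at 4.5 mM final served as control.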
Rab9 prom act: Rab9 promoter activation; Huh7 Rab9 promoter-luciferase reporter, luminescence, 24 h; Potency, µM (series often up to 9.22 µM), hits mostly activators; 320,000 tested, 2.8% active; AID 485297; further: nearly all actives have a fitted effect of over 60% in size
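Rab9 promoter-driven luciferase in stably transfected Huh7 cells; 1500 cells/well rested 2 h, exposed to compound in DMSO for 24 h at 37 °C, 5% CO2. Luminescence read 10 min after adding luciferase reagent at ambient temperature.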
FLuc counter: inhibits or activates purified firefly luciferase, miR-21 counter-screen; P08659; purified FLuc, Km substrates, luminescence inhibition; Potency, µM (top dose mostly 57.5 µM), usual class: inhibitors; 360,000 tested, 6.9% active; AID 588342; further: nearly all actives have a fitted effect of over 55% in size
Target sequence (P08659 whole entry, looked up): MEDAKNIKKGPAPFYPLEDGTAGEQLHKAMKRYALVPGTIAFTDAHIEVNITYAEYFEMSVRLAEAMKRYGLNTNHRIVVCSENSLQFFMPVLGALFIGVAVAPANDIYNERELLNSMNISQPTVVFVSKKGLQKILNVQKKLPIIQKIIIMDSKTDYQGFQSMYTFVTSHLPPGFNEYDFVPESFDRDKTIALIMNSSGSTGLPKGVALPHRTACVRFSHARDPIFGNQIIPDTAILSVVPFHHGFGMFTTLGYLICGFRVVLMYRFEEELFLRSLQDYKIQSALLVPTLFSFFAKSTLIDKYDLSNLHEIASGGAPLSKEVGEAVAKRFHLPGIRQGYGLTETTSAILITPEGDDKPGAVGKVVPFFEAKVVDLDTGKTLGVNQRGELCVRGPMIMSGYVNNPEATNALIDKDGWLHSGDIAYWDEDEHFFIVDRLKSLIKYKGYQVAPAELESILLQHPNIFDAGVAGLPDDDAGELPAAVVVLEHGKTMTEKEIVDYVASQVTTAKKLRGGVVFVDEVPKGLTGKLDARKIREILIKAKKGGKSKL
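Biochemical qHTS of compounds, final roughly 60 µM downward over six points, against 10 nM purified firefly luciferase using Km concentrations of substrates (10 uM D-luciferin, 10 uM ATP) in Tris acetate pH 7.5 buffer; luminescence output.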
Luc counter: Kinase-Glo luciferase inhibition (counter-screen); Kinase-Glo luciferase, ATP luminescence, 8 min; 200,000 tested, 0.28% active; Potency, µM (highest dose often 38.3 µM), usual class: inhibitors; further: nearly all actives have a fitted effect of over 60% in size
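Compound is pinned into ATP-containing buffer (10 uM ATP, imidazole pH 7.2, 7 mM MgCl2). Kinase-Glo luciferase reagent is then added. Light output is recorded following an 8-min room-temperature incubation.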
Numbers stand for hits; n = inactive; u = inconclusive; x = no result given. The call rests on the fitted dose curve; in most records, active means well fitted curve in the direction sought with a large enough effect; inconclusive means small, poorly fitted or top-dose-only effect, or another doubt; inactive means no such curve, though single readings can be large; an effect the other way counts as inactive or inconclusive.

SMILES	NPC1 prom act	ELG1 genotoxic	SMN2 splice enh	Rab9 prom act	FLuc counter	Luc counter
COCCn1c(COc2ccc(C)cc2)nc2ccccc21	u	n	n	u	9.53µM	n
Fc1ccc2nc(N3CCOCC3)sc2c1	u	u	u	u	u	n
CCCC(=O)Nc1ccc2oc(-c3cncc(Br)c3)nc2c1	1.58µM	9.2µM	4.47µM	1.26µM	u	n
CC(C)n1c(NCc2nc3ccccc3n2C)nc2ccccc21	n	n	n	n	n	n
CC(C)(C)c1ccc(NC(=O)COc2ccc(-n3ccnc3)cc2)cc1	n	n	x	n	15µM	n
O=c1c2ccccc2nc(N/N=C/c2ccc(O)cc2)n1O	n	n	n	n	2.39µM	11.2µM
O=C(/C=C/c1ccc(Br)cc1)NC(=S)N1CCOCC1	n	n	x	n	13µM	u
C/C(=N/NC(=O)c1ccncc1)c1ccc(NC(=O)c2ccccc2)cc1	n	n	x	n	21µM	x
COc1ccc(/C=C/C(=O)Nc2cc(=O)n(C)c(=O)n2C)cc1	n	n	n	n	9.5µM	n
Clc1ccc(-c2ccc(C=Nc3ccc(N4CCOCC4)cc3)o2)cc1	n	n	n	n	4.8µM	n
O=C(c1cnn(-c2ccccc2)c1)c1cc(Br)ccc1O	n	n	x	n	n	x
O=C(Nc1ccccc1)C1=C[C@@H](C2CCCCC2)C[C@@H](OCCCCO)O1	n	u	x	u	12µM	x
COc1ccc(C(=O)Oc2ccc(C(c3c(C)[nH][nH]c3=O)c3c(C)[nH][nH]c3=O)cc2)cc1	x	x	n	x	17µM	x
C/C(=N/NC(=O)c1ccco1)c1ccc(NC(=O)c2ccc(Br)o2)cc1	u	n	x	u	u	x
CCOc1ccc(NS(=O)(=O)c2ccc(C)c(C(=O)NCCCn3ccnc3)c2)cc1	n	n	n	n	n	n
Cc1ccc(-c2cn3cccnc3n2)cc1NC(=O)Cc1ccccc1	x	x	x	x	n	x
CCC(=O)Nc1ccc(NC(=O)c2ccco2)cc1	2.82µM	u	n	2.82µM	19µM	n
O=c1/c(=C/c2ccc(O)c([N+](=O)[O-])c2)sc2nc3ccccc3n12	n	n	n	n	6.7µM	n
O=C(COCC(=O)N/N=C/c1ccccc1F)N/N=C/c1ccccc1F	n	n	n	n	u	n
COc1ccc(NC(=O)Nc2ccccc2SC)cc1OC	n	n	x	u	19µM	n
CCCCc1nn2c(=O)cc(CN(CC)c3ccccc3)nc2s1	x	x	x	x	n	x
Cc1ccc(/C=C(\C#N)C(=O)Nc2ccccn2)o1	u	5.17µM	17.8µM	2.51µM	8.49µM	u
CCOC(=O)CNC(=O)N1CCc2ccc(NC(=O)c3ccccc3Cl)cc2C1	n	n	x	n	u	x
O=C(c1cnc(N2CCCCC2)c2ccccc12)N1CCN(c2ccc(F)cc2)CC1	x	x	x	x	n	x
CCOC(=O)C1CCN(C(=O)Nc2ccc3nc(-c4ccco4)c(-c4ccco4)nc3c2)CC1	n	n	n	n	u	n
SMILES	NPC1 prom act	ELG1 genotoxic	SMN2 splice enh	Rab9 prom act	FLuc counter	Luc counter
Oc1oc(-c2ccccc2)nc1C=Nc1ccccc1	n	n	n	n	11µM	n
COc1ccc(-c2nc(Cn3c(SCc4cccc(Cl)c4)nc4ccncc43)c(C)o2)cc1	x	x	n	x	n	x
O=C(Nc1cccc(C(F)(F)F)c1)C1CCCN(S(=O)(=O)c2cccc3nonc23)C1 (configuration not stated)	x	x	n	x	n	x
Cc1ccc2c3c(cccc13)-c1ccccc1C2=O	n	n	u	n	19µM	n
Nc1c(C(=O)c2ccccc2)sc2nsc(SCCN3CCCC3)c12	n	n	x	n	24µM	x
CCC(=O)Nc1ccc(/C(C)=N\NC(=O)c2ccc(OC)cc2)cc1	n	n	n	n	n	n
CN(C)c1ccc(N=C/C=C2\N(C)c3ccccc3C2(C)C)cc1	n	n	n	n	15µM	n
c1ccc(CCc2nc(-c3ccccn3)no2)cc1	3.16µM	u	11.2µM	2.24µM	13.5µM	n
CN(C)/C=N/c1c(C#N)cnn1-c1ccccc1	n	n	n	n	n	n
CCOC(=O)c1c(C)[nH]c(C)c1C(=O)COC(=O)CNC(=O)C1CCCCC1	n	n	n	n	n	n
COc1ccc(-c2csc(C3=C(O)CN(C(C)C)C3=N)n2)cc1OC	n	u	n	n	10.7µM	n
CC(C)NC(=O)c1cc2c(s1)CCCC2	n	n	n	n	u	n
Cc1cccc(NC(=O)CC2CCC2)c1	n	n	n	n	n	n
O=C(NCc1cc([N+](=O)[O-])ccc1O)c1cccnc1Sc1ccccc1Cl	n	n	x	n	15.1µM	x
S=c1nc(NCCc2ccccc2Cl)c2ccccc2[nH]1	3.2µM	n	x	3.5µM	n	x
COc1cccc(/C=N/NC(=O)c2cnccn2)c1	n	n	n	n	12µM	n
COc1ccc(Cn2c(C(=O)O)c(CNCCc3ccccc3Cl)c3ccc(C)cc32)cc1	x	x	x	x	n	x
O=C(O)c1ccc(S(=O)(=O)N[C@@H](Cc2ccc(O)cc2)C(=O)O)cc1	n	x	x	n	n	x
COc1ccccc1NC(=O)Cn1c(SCC(=O)NCc2ccccc2)nc2ccccc21	x	x	x	x	n	x
O=C1COc2ccc(C(=O)COC(=O)c3ccccc3[N+](=O)[O-])cc2N1	n	n	x	u	1.5µM	x
CCCc1nn2c(C)c(-c3ccccc3)nc2s1	x	x	n	x	1.5µM	x
Cc1ccc(NC(=O)c2cnn(-c3ccccc3)c2C)cc1	0.316µM	1.46µM	x	0.398µM	1.07µM	x
CN1CCN(C(=S)Nc2ccc(S(N)(=O)=O)cc2)CC1	n	n	n	n	n	n
CCOc1ccc(NC(=O)CCC(=O)NNC(=O)COc2ccc(C)cc2Br)cc1	u	u	x	u	2.1µM	x
Cc1cc(C(=O)NNC(=O)c2ccccc2[N+](=O)[O-])c(C)o1	n	n	x	n	u	x
Cc1ccc(C(=O)CC2(O)C(=O)N(Cc3ccccc3Cl)c3ccccc32)o1 (configuration not stated)	n	n	u	n	n	n
